The values that follow come from PubChem BioAssay (Tox21).

A short description of assay [1]: qHTS assay to identify small molecule antagonists of the constitutive androstane receptor (CAR) signaling pathway - cell viability counter screen (AID 1224837). Also: nearly all actives have a fitted effect of over 45% in size. Also: potency is read from the fitted curve at half-maximal effect. A digest of the protocol: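 Cells are seeded, rested 4 hr at 37 C/5% CO2, dosed with compound (15-point series) and 50 nM CITCO, incubated a further 23 hr, and then CellTiter-Fluor reagent is added before fluorescence is read. The line is HepG2 with stable hCAR and CYP2B6-2.2kb.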
Background: qHTS replaces the single test concentration by a dilution series.

Assay [2] is described as follows: qHTS assay to identify small molecule antagonists of the estrogen related receptor signaling pathway with the pleiotropic PPARgamma coactivator (PGC) from Tox21 10K library - cell viability counter screen (AID 1224840; active = well fitted cell-killing curve with a large enough effect in the repeat runs, not every such curve was filed as active; also: nearly all actives have a fitted effect of over 40% in size; also: potency is read from the fitted curve at half-maximal effect). A digest of the protocol: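 Cell viability is measured by CellTiter-Fluor fluorescence in PGC/ERR cells that receive compounds after a 6-hour attachment period and are then incubated 17.5 hours at 37 C.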

Assay [3] can be described thus: qHTS assay to identify small molecule antagonists of the estrogen related receptor signaling pathway with the pleiotropic PPARgamma coactivator (PGC) from Tox21 10K library (AID 1224841; call rule not given here; also: actives are mostly falling curves and most rising ones were filed inactive; nearly all actives have a fitted effect of over 50% in size; also: potency is read from the fitted curve at half-maximal effect). A digest of the protocol: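 Cells stably carrying the PGC/ERR reporter, seeded at 2,000 per well, received pin-transferred compounds 6 h post-plating. Exposure lasted 18 h at 37 C. Signal: One-Glo luminescence.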

Assay [4] is described as follows: qHTS assay to identify small molecule agonists of the estrogen related receptor signaling pathway with the pleiotropic PPARgamma coactivator (PGC) from Tox21 10K library (AID 1224842). Also: nearly all actives have a fitted effect of over 15% in size. In outline: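 PGC/ERR reporter cell line, 2,000 cells per well, incubated 6 h at 37 C before 23 nL compound in DMSO was added. After 18 h at 37 C, One-Glo luminescence read following 30 min at room temperature.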

Assay [5] can be described thus: qHTS assay to identify small molecule agonists of the hypoxia (HIF-1) signaling pathway - cell viability counter screen (AID 1224844; calls by dose curve; also: nearly all actives have a fitted effect of over 50% in size; also: potency is read from the fitted curve at half-maximal effect). A digest of the protocol:
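Viability counter screen: HRE-bla ME-180 cells plated 5 hrs before compound addition, treated 17 hrs at 37C and 5% CO2, then CellTiter-Glo added after the FRET reporter read; luminescence after 30 min.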

The nature of assay [6]: qHTS assay to identify small molecule agonists of H2AX (AID 1224845; active = well fitted activation curve with a large enough effect in the signal ratio in the repeat runs, not every such curve was filed as active; the % refers to the signal ratio). In outline:
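Wild-type CHO-K1 cells, plated overnight, exposed 3hr at 37C to 15 concentrations (0.76% DMSO final). Lysed, then HTRF anti-pH2AX (S139) cryptate and anti-H2AX-d2 antibodies, 24 hr room temperature; 665/620 nm emission read.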

Assay [7] is described as follows: qHTS assay to identify small molecule agonists of the hypoxia (HIF-1) signaling pathway (AID 1224846; active = well fitted activation curve with a large enough effect in the signal ratio in the repeat runs, not every such curve was filed as active; the % refers to the signal ratio). In outline:
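Agonist mode reporter screen. ME-180 cells stably expressing bla under HRE control received test compounds in DMSO for 17 hrs (37C, 5% CO2), and beta-lactamase activity was then detected with the CCF4-AM FRET substrate.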

Assay [8] in a line: qHTS assay to identify small molecule agonists of H2AX - cell viability counter screen (AID 1224847; calls by dose curve; also: nearly all actives have a fitted effect of over 30% in size; also: potency is read from the fitted curve at half-maximal effect). A digest of the protocol:
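Quantitative HTS viability measurement: CHO-K1 wild-type cells in serum (10% FBS) medium, short 3 hr drug exposure at 37C with 0.76% DMSO, CellTiter-Glo luminescent detection.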

A short description of assay [9]: qHTS assay to identify small molecule antagonists of the estrogen related receptor (ERR) signaling pathway from Tox21 library (AID 1224848). Also: nearly all actives have a fitted effect of over 50% in size. Also: potency is read from the fitted curve at half-maximal effect. In outline: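 Compounds dissolved in DMSO are pin-transferred onto ERR reporter cells (2,000 per well) that have settled for 6 h at 37 C. Plates then incubate 18 h at 37 C before ONE-Glo luciferase reagent and a luminescence read 30 min later.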

A short description of assay [10]: qHTS assay to identify small molecule agonists of the estrogen related receptor (ERR) signaling pathway from Tox21 library (AID 1224849; calls by dose curve; also: nearly all actives have a fitted effect of over 15% in size). The following applies: ERR reporter cell line, ONE-Glo luciferase, 18 h. A digest of the protocol: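 Quantitative HTS in agonist format: NTP ERR cell line, compounds transferred in DMSO after 6 h plating, 18 h incubation at 37 C, ONE-Glo luminescence endpoint.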

Assay [11] can be described thus: qHTS RealTime-Glo MT Cell Viability Assay in HepG2 cells - 24 hour (AID 1224867). Also: nearly all actives have a fitted effect of over 50% in size. Also: potency is read from the fitted curve at half-maximal effect. In outline:
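Real-time, nonlytic viability: 600 HepG2 cells/well mixed with NanoLuc enzyme plus prosubstrate; 5 h settle, compound (DMSO) added by pintool; luminescence monitored over 40 h at 37 C.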

Assay [12] in a line: qHTS RealTime-Glo MT Cell Viability Assay in HEK293 cells - 32 hour (AID 1224868). Also: nearly all actives have a fitted effect of over 50% in size. Also: potency is read from the fitted curve at half-maximal effect. In outline: (§1)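 Cells + reagent dispensed (600 cells/well, HEK293) → 5 h at 37 C/5% CO2 → 23 nL compound in DMSO pinned → 40 h at 37 C → luminescence read at 0, 8, 16, 24, 32, 40 h.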
A short description of assay [13]: qHTS RealTime-Glo MT Cell Viability Assay in HepG2 cells - 40 hour (AID 1224870). Also: nearly all actives have a fitted effect of over 50% in size. Also: potency is read from the fitted curve at half-maximal effect. In outline:
(§2)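 HepG2 cells (600/well) mixed with RealTime-Glo MT reagent, settled 5 h at 37 C/5% CO2 before compound addition. Nonlytic NanoLuc luminescence from viable-cell prosubstrate reduction read repeatedly during 40 h treatment at 37 C.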

Assay [14] is described as follows: A CellTox Green Cytotoxicity Assay to monitor cytotoxicity in HEK293 cells - 40 hour (AID 1224871). Also: nearly all actives have a fitted effect of over 45% in size. Also: potency is read from the fitted curve at half-maximal effect. In outline: (§3)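 Dead-cell fluorescence measured kinetically: asymmetric cyanine dye, HEK293, 600 cells/well, 5 h settle, 23 nL cpd/DMSO, 37 C, reads 0–40 h every 8 h.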
Assay [15] is described as follows: qHTS RealTime-Glo MT Cell Viability Assay in HEK293 cells - 16 hour (AID 1224872). Also: nearly all actives have a fitted effect of over 50% in size. Also: potency is read from the fitted curve at half-maximal effect. In outline: as §1
A short description of assay [16]: qHTS RealTime-Glo MT Cell Viability Assay in HepG2 cells - 8 hour (AID 1224873). Also: nearly all actives have a fitted effect of over 55% in size. Also: potency is read from the fitted curve at half-maximal effect. In outline: as §2
Assay [17] concerns the target Nuclear receptor subfamily 1 group I member 3 (Homo sapiens) (UniProt Q14994). The assay can be described thus: qHTS assay to identify small molecule antagonists of the constitutive androstane receptor (CAR) signaling pathway (AID 1224838).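 Also: HepG2 cells stably expressing hCAR with CYP2B6 luciferase reporter stimulated by CITCO; nearly all actives have a fitted effect of over 40% in size.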 Also: potency is read from the fitted curve at half-maximal effect. A digest of the protocol:
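Luminescence from a CYP2B6-2.2kb promoter reporter in hCAR-expressing HepG2 cells reflects CAR signaling. Cells received compounds at 15 concentrations and 50 nM CITCO (final), then incubated 24 h at 37 C/5% CO2.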

Assay [18] has the same target. Kind of assay: qHTS assay to identify small molecule agonists of the constitutive androstane receptor (CAR) signaling pathway (AID 1224839). Also: nearly all actives have a fitted effect of over 15% in size. Also: potency is read from the fitted curve at half-maximal effect.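 As to activation: HepG2 cells stably carrying human CAR and a CYP2B6 luciferase reporter.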 In outline: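 Double-stable HepG2 cells (hCAR, CYP2B6-2.2kb) seeded 4 h before compound addition. Exposure 24 h with 0.75 uM PK11195 final. Luciferase detected by ONE-Glo.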
Assay [19] addresses Thyrotropin receptor (Homo sapiens) (UniProt P16473). Kind of assay: qHTS assay to identify small molecule agonists of the thyroid stimulating hormone receptor (TSHR) signaling pathway (AID 1224843; calls by dose curve; also: nearly all actives have a fitted effect of over 45% in size; also: potency is read from the fitted curve at half-maximal effect). In outline: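 HEK293/TSHR, 800 cells/well; cpd 30 min RT; add cAMP-d2 + anti-cAMP-cryptate, 1 h RT; fluorescence read on plate reader. 15-pt titration, n=3.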
The nature of assay [20]: A CellTox Green Cytotoxicity Assay to monitor cytotoxicity in HEK293 cells - 0 hour (AID 1224869). Also: nearly all actives have a fitted effect of over 50% in size. In outline:
as §3

Molecules are shown by their SMILES. Several values for one entry are separate records, joined by “and”; a condition that tells them apart may be missing. Equal values may be shown once. Records with an inconclusive call do not appear. More than one record can exist for a structure, and the calls need not agree. Activity calls are given as the source filed them. Unless noted, calls follow the shape of the dose curve; as a rule, active = well fitted curve in the direction sought with a large enough effect in the repeat runs; inconclusive = weak or mixed curves; inactive = no such curve, though single readings can be large; an effect the other way counts as inactive or inconclusive.
% is scaled to controls: 0 for no effect and ±100 for the full control effect.

Nuclear receptor subfamily 1 group I member 3 (Homo sapiens), sequence (Q14994 whole entry, looked up): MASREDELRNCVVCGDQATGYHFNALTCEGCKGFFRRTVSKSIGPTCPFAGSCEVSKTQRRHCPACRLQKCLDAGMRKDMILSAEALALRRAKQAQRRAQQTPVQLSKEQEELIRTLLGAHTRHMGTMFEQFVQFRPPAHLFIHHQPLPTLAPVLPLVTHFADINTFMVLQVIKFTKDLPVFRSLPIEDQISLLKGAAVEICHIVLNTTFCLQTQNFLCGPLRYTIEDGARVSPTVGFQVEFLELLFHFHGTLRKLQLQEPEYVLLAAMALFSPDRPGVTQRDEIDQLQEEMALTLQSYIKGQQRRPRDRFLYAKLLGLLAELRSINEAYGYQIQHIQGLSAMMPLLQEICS
Thyrotropin receptor (Homo sapiens), sequence (P16473 whole entry, looked up): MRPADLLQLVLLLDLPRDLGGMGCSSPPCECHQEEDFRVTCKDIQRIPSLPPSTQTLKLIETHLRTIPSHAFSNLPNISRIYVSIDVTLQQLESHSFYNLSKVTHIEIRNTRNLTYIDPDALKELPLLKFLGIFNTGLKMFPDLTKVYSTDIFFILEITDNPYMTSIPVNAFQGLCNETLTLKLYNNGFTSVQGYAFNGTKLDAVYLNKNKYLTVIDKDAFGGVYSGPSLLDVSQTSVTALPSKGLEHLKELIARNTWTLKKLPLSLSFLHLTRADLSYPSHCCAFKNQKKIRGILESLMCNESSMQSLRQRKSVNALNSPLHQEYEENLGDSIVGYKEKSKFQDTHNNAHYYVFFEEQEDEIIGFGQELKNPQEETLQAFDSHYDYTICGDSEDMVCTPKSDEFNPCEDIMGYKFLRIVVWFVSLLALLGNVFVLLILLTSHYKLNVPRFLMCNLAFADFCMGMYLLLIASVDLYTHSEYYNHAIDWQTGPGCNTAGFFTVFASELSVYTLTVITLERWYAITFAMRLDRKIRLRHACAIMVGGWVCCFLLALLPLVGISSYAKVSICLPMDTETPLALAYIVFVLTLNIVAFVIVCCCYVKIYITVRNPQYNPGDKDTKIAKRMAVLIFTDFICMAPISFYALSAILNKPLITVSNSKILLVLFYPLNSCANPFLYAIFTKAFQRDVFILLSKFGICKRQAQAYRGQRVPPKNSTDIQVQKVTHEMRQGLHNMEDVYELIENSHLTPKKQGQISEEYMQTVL

As for `COc1ccccc1N`, the Potency result in assay [1], in assay [2], in assay [3], in assay [4], in [5] and in assay [6] was “inactive” in each case. In addition, the Potency entry in assay [8], in [9], in [11], in assay [12], in assay [13] and in assay [14] was “inactive” each time. The Potency result in [15] and in assay [16] was “inactive” in each case. Besides, in assay [7], the call was inactive. In assay [10] (at 92.4 µM (top of the series)), the activity change, positive = activation was 8.48% (inactive) and 0.539% (inactive) and 1.9% (inactive).

On to `Cc1cc(-c2ccc(N)c(C)c2)ccc1N`, for which the Potency entry in [1], in assay [17], in assay [2], in assay [5], in [8] and in assay [11] was “inactive” each time. Also, the Potency entry in assay [12], in [20], in [13], in assay [14], in assay [15] and in [16] was “inactive” throughout. Moreover, the Potency in assay [18] is 12.2 µM (active); in assay [19] it was 1.35 µM (active). For the same compound, the compound was classed as inactive in assay [7].

`C1CCC(NC2CCCCC2)CC1`: the Potency entry in assay [1], in [17], in [18], in assay [2], in assay [19] and in assay [5] was “inactive” throughout. In addition, the Potency entry in assay [6], in [8], in assay [11], in [12], in assay [13] and in assay [14] was “inactive” throughout. Moreover, the Potency entry in assay [15] and in [16] was “inactive” throughout. The compound was classed as inactive in [7].

For `Nc1ccc(-c2ccc(N)cc2)cc1`, the Potency result in assay [1], in assay [17], in [2], in assay [19], in assay [5] and in [8] was “inactive” each time. Moreover, the Potency result in [11], in assay [12], in assay [13], in [14], in assay [15] and in [16] was “inactive” each time. The Potency in assay [18] was 53.9 µM (active) and inactive and 21.7 µM (active). Moreover, the result in [7] was inactive.

For the compound `Cc1cc(Cl)ccc1OCC(=O)O`, the Potency result in assay [1], in assay [17], in [18], in assay [2], in assay [19] and in [5] was “inactive” in each case. In addition, the Potency result in assay [6], in [8], in [11], in [12], in assay [13] and in [14] was “inactive” each time. Moreover, the Potency result in assay [15] and in [16] was “inactive” throughout. Moreover, the call in assay [7] was inactive.

For the compound `CC(=O)[O][Hg][c]1ccccc1`, the Potency in assay [1] is 2.71 µM (active) and 4.33 µM (active) and 5.31 µM (active); in [17], 2.41 µM (active) and 4.33 µM (active) and 5.31 µM (active); in assay [2] it was 1.92 µM (active) and 2.43 µM (active) and 6.68 µM (active); in assay [3] it was 2.71 µM (active) and 4.86 µM (active) and 9.44 µM (active); in [19] it was 2.71 µM (active) and 770 nM (active) and 9.44 µM (active); in [5] it was 154 nM (active) and 1.74 µM (active) and 2.68 µM (active). For the same compound, the Potency in assay [8] was 3.16 µM (active) and 5.66 µM (active) and 24.7 µM (active); in assay [9] it was 2.15 µM (active) and 3.44 µM (active) and 5.96 µM (active); in [11], 1.72 µM (active) and 1.95 µM (active) and 1.07 µM (active); in assay [12], 306 nM (active) and 977 nM (active) and 239 nM (active); in assay [13], 1.93 µM (active) and 1.95 µM (active) and 1.07 µM (active); in [14] it was 433 nM (active) and 1.1 µM (active) and 213 nM (active). The Potency in assay [15] is 344 nM (active) and 1.1 µM (active) and 268 nM (active); in [16] it was 1.93 µM (active) and 1.74 µM (active) and 1.07 µM (active). Moreover, the Potency entry in [18], in assay [4] and in assay [20] was “inactive” each time. The activity change, positive = activation was -71% (inactive) in assay [10] (at 42.5 µM (top of the series)); -80.3% (inactive) and -73.5% (inactive) in assay [10] (at 92.4 µM (top of the series)).
